Results taken from PubChem BioAssay AID1063 (University of Pittsburgh Molecular Library Screening Center, 2008).
Hit rate of the full screen: of about 200,000 compounds, about 18,000 (9%) were called active. No stated cut-off is given here; in the data, active means inhibition above about 50%; inactive means the rest. Only a selection was taken, and actives are over-represented in it overall.

Assay: Leishmania major promastigote growth inhibition, primary screen (AID 1063);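 further: promastigotes grown with compound for 44 hours at 28 °C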
Settings: Leishmania major promastigotes, resazurin fluorescence viability; at 10 µM; active compounds read high

| SMILES | inhibition |
| --- | --- |
| CC(=O)c1ccc2c(c1)c1ccccc1n2CC(C)C | 9.99% (inactive) |
| CN(C)CCCn1c(SCCN2C(=O)c3ccccc3C2=O)nc2ccccc2c1=O | -2.2% (inactive) |
| CCCc1[nH]nc2c1C(c1ccc(Br)s1)C(C#N)=C(N)O2 (centres undefined) | 100% (active) |
| COc1ccc(-c2nc3cc([N+](=O)[O-])ccc3o2)cc1OC | -4.49% (inactive) |
| O=C(Nc1nc2cc3c(cc2s1)OCCO3)c1cccc(S(=O)(=O)N2CCOCC2)c1 | 99.1% (active) |
| CCCCCCC(=O)Nc1nc(C)c(-c2csc(Nc3cccc(OC)c3)n2)s1 | 56.1% (active) |
| O=c1c2ccccc2c(-c2ccccc2)nn1-c1ccccn1 | -0.99% (inactive) |
| COc1cc(OC)cc(-c2nnc(N(C)C(=O)c3ccncc3)s2)c1 | -3.83% (inactive) |
| CCC(C)NC(=O)c1nn(C)c(=O)c2ccccc12 (centres undefined) | 0.91% (inactive) |
| O=C(Cc1ccc(F)cc1)N/N=C/c1ccc2c(c1)OCO2 | -2.74% (inactive) |
| CCOC(=O)CCCN1CC(O)=C(c2nc3ccccc3s2)C1=N | 17% (inactive) |
| O=C(Nc1nc(-c2ccc(-c3ccccc3)cc2)cs1)c1cnccn1 | 47.8% (inactive) |
| Cc1ccc(CNC(=O)CC2Sc3ccccc3NC2=O)cc1 (centres undefined) | -7.06% (inactive) |
| CN(C(=O)COc1ncnc2c1cnn2-c1ccccc1)C1CCCCC1 | 0.81% (inactive) |
| Cc1cc(OCCN2CCCC2)ccc1C(C)C | 96.4% (active) |
| O=C(Nc1cccc(NC(=O)c2ccco2)c1)c1cnccn1 | 20.6% (inactive) |
| Cn1ccc(=NC=C(C#N)C#N)c2ccccc21 | 7.93% (inactive) |
| O=C(NC1CC1)C1CCCN(C(=O)NC2CCCCC2)C1 (centres undefined) | 1.82% (inactive) |
| COc1ccc(C(=O)CSc2nnc(NC(=O)C3CC(=O)N(c4cccc(OC)c4)C3)s2)cc1 (centres undefined) | 56.9% (active) |
| N#Cc1ccc(-c2ccc(F)cc2)nc1Sc1ccccc1 | -13% (inactive) |
| COc1ccc(OC)c(-c2csc(NC(=O)C3=NNC(=O)CC3)n2)c1 | -4.28% (inactive) |
| COc1ccc(Oc2c(Cl)cnn(-c3ccccc3)c2=O)cc1 | 59.1% (active) |
| Cc1ccc(C(=O)c2ccc(N3CCN(C)CC3)c([N+](=O)[O-])c2)cc1 | 12.3% (inactive) |
| CN(c1ccccc1)S(=O)(=O)c1ccc(Cl)c(C(=O)NCCc2c[nH]c3ccccc23)c1 | 95.2% (active) |
| COc1cccc(NC(=O)C(C)Oc2ccccc2)c1 (centres undefined) | -5.27% (inactive) |
| COCCn1nnnc1C(c1ccccc1Cl)N1CCN(c2ccccc2OC)CC1 (centres undefined) | -0.67% (inactive) |

| SMILES | inhibition |
| --- | --- |
| COc1cc(CC(=O)N/N=C/c2ccccc2)c([N+](=O)[O-])cc1OC | -0.35% (inactive) |
| COc1cc(OC)cc(-c2nc3ccccc3c(=O)n2NC(=O)c2cccnc2Cl)c1 | 46.3% (inactive) |
| c1ccc2c(c1)C(=NC1CCCCC1)NC2=NC1CCCCC1 | 100% (active) |
| Cn1c(N)c(C(=O)COC(=O)c2ccccc2NCc2ccco2)c(=O)n(C)c1=O | -3.53% (inactive) |
| COCc1ccc(C(=O)N2CCc3c([nH]c4ccccc34)C2c2ccccn2)s1 (centres undefined) | 13.5% (inactive) |
| Clc1ccc(-c2csc(-c3ccncc3)n2)cc1 | 5.86% (inactive) |
| CN(C)C(=O)N1CCNCC1 | -4.41% (inactive) |
| CCOC(=O)C1=NOC(Cn2cc(C(C)=O)c(=O)[nH]c2=O)C1 (centres undefined) | 1.88% (inactive) |
| c1ccc2[nH]c(NCCN3CCOCC3)nc2c1 | 0.2% (inactive) |
| CCOC(=O)CSc1nnc(NC(=O)c2cccc(S(=O)(=O)N3CCCC3)c2)s1 | -6.49% (inactive) |
| Cc1ccn2cc(C(=O)NC3CCN(Cc4ccccc4)CC3)nc2c1 | 4.6% (inactive) |
| CCOc1ccc(NC(=S)NC(=O)/C=C/c2ccc(OC)cc2)c([N+](=O)[O-])c1 | -5.29% (inactive) |
| CCNC(=S)NNC(=O)C1CCN(Cc2ccccc2)CC1 | -3.47% (inactive) |
| COc1ccccc1NC(=S)N1CCN(C(c2ccccc2)c2ccccc2)CC1 | 65.1% (active) |
| Cc1ccc([N+](=O)[O-])c(OCCCNCC(C)O)c1 (centres undefined) | -0.76% (inactive) |
| Nc1[nH]c(=S)nc2nc(-c3ccccc3)c(-c3ccccc3)nc12 | 29.6% (inactive) |
| Cc1cc(C(=O)N/N=C\C(Br)=C\c2ccccc2)c(C)o1 | 12.7% (inactive) |
| O=C(Nn1c(-c2ccc(Cl)cc2)nc2ccccc2c1=O)c1cccnc1Cl | 55.3% (active) |
| COC(=O)CCC(=O)N1CCCC(CO)(Cc2ccccc2)C1 (centres undefined) | -4.47% (inactive) |
| O=C(c1ccccc1Oc1ccccc1)N1CCN(c2ccc(F)cc2)CC1 | 10.2% (inactive) |
| CCN(CC)C(=O)CN(c1cccc([N+](=O)[O-])c1)S(=O)(=O)c1ccccc1 | -3.8% (inactive) |
| N/C(Cc1ccc([N+](=O)[O-])cc1)=N\OC(=O)C1CCCCC1 | -4.63% (inactive) |
| Cc1cc(C)c([N+](=O)[O-])cc1-c1ccc(/C=N/NC(=O)c2nonc2N)o1 | 14.1% (inactive) |
| CC(=O)c1cccc(CN2CCC(CO)(Cc3ccccc3)CC2)c1 | 14% (inactive) |
| CC1(C)NC(=O)N(CCOc2cccc(Oc3ccccc3)c2)C1=O | -11.3% (inactive) |
| CN(C)N(C)C(=O)C(O)(c1ccccc1)c1ccccc1 | -4.98% (inactive) |

| SMILES | inhibition |
| --- | --- |
| COC(=O)c1c(NC(=O)CCCC(=O)O)sc2c1CCCCC2 | -4.64% (inactive) |
| C=CCn1c(SCc2cc(C(=O)OC)c(C)o2)nnc1-c1ccncc1 | -5.9% (inactive) |
| CN1CCN(Cc2nc3c(c(=O)n(C)c(=O)n3C)n2Cc2cccc3ccccc23)CC1 | 58.8% (active) |
| Cc1cccc(C)c1N1CCN(S(=O)(=O)N2CCCCC2)CC1 | 15.9% (inactive) |
| O=C(CSc1nnc(-c2ccc([N+](=O)[O-])cc2)o1)Nc1ccccn1 | 6.18% (inactive) |
| CCOc1ccc2c(c1)C(c1ccc(C)cc1)=NNC(c1ccc(C)cc1)=N2 | 17.4% (inactive) |
| COc1ccc(C2C(C#N)=C(N)Oc3n[nH]c(C)c32)cc1CN1CCN(c2ccc(F)cc2)CC1 (centres undefined) | 60.8% (active) |
| CCCc1cc(=O)[nH]c(SCC(=O)OCc2ccccc2)n1 | 1.09% (inactive) |
| Cc1ccc(N/N=C2\COC(C)(C)CC2=O)cc1 | 0.62% (inactive) |
| O=C(NCc1ccccc1Cl)C1CCN(S(=O)(=O)N2CCOCC2)CC1 | -5.43% (inactive) |
| O=C1CCC(CCC(=O)N2CCCC(C(=O)c3ccc(Cl)cc3)C2)=NN1 (centres undefined) | -5.05% (inactive) |
| O=C(Cn1cnc([N+](=O)[O-])n1)NCCc1ccccc1 | 21.8% (inactive) |
| O=C(COc1cccc2ccccc12)Nc1cc(S(=O)(=O)N2CCOCC2)ccc1N1CCOCC1 | 61.2% (active) |
| COc1ccc(C)cc1Nc1nc(-c2c(C)[nH]c3ccccc23)cs1 | 97.8% (active) |
| CCc1ccc(CNC(=O)C2CCCN(c3nc4ccccc4o3)C2)cc1 (centres undefined) | 0.6% (inactive) |
| COc1ccc(NC(=O)c2c(C)oc3c2CCCC3)cc1 | -5.6% (inactive) |
| Cc1c(Br)c([N+](=O)[O-])nn1CC(=O)Nc1sc2c(c1C(=O)OC(C)C)CCC(C)C2 (centres undefined) | -5.92% (inactive) |
| Cc1ccc(CN(Cc2cccnc2)C(=S)Nc2cc(Cl)ccc2C)cc1 | 93.8% (active) |
| Cc1ccc(-n2c(SCC(=O)N3c4ccccc4Sc4ccccc43)nnc2-c2ccncc2)cc1 | 62.6% (active) |
| O=C(NCC1CCCCC1)c1cc(S(=O)(=O)N2CCCCC2)ccc1N1CCOCC1 | 7.99% (inactive) |
| O=C(Nc1cccnc1)c1cccc(S(=O)(=O)N2CCCC2)c1 | -5.74% (inactive) |
| OC1CSc2nc3ccccc3n2C1 (centres undefined) | 0.82% (inactive) |
| Cc1nc2ccccc2c2oc(C(=O)NCCCN3CCC(C)CC3)cc12 | 24% (inactive) |
| COc1ccc(NC(=S)Nc2ccc(S(N)(=O)=O)cc2)c(C)c1 | 5.95% (inactive) |
| CCOC(=O)C1=C(C)Nc2sc(C(=O)c3ccc(Br)cc3)c(N)c2C1c1ccc(C(=O)OC)cc1 (centres undefined) | 94.8% (active) |
| COc1ccccc1-c1nc(SC)n[nH]1 | -6.03% (inactive) |

| SMILES | inhibition |
| --- | --- |
| O=C(NC(Cc1c[nH]c2ccccc12)C(=O)O)/C(=C/c1ccco1)NC(=O)c1ccccc1 (centres undefined) | 3.28% (inactive) |
| COC(=O)c1c(C)[nH]c(C)c1-c1ccc([N+](=O)[O-])cc1 | 12.6% (inactive) |
| NC(=O)COc1ccc(C23CC4CC(CC(C4)C2)C3)cc1 | 2.36% (inactive) |
| CSc1nc2ccc(NC(=O)c3c(F)cccc3F)cc2s1 | 15.7% (inactive) |
| CCOC(=O)N1CCN(Cc2nc(Cc3cccc(C(F)(F)F)c3)no2)CC1 | 4.8% (inactive) |
| CC1CCCCN1C(=S)NCc1ccccc1 (centres undefined) | -0.34% (inactive) |
| O=C(CCCN1C(=O)/C(=C/c2ccco2)SC1=S)Nc1ccccc1 | 10.2% (inactive) |
| COc1ccc(OC)c(C(c2nnnn2C(C)(C)C)N2CCc3ccccc3C2)c1 (centres undefined) | 88.9% (active) |
| Cc1ccccc1NC(=O)NNC(=O)OC(C)(C)C | -6.97% (inactive) |
| O=C(COc1ccc(Cl)cc1[N+](=O)[O-])N1CCCCC1 | -1.15% (inactive) |
| Cc1ccc2[nH]c(=O)c(CN(CC3COCCO3)C(=O)Nc3ccccc3C)cc2c1 (centres undefined) | 4% (inactive) |
| COc1ccc(C/C(N)=N/OC(=O)c2ccco2)cc1OC | -5.88% (inactive) |
| CCN(c1ccccc1)S(=O)(=O)c1ccc(NC(=O)C(C)(C)C)cc1 | 0.65% (inactive) |
| [O-][n+]1c2c(nn1-c1ccc(Cl)c(Cl)c1)-c1nonc1CC2 | 13.6% (inactive) |
| CN1CCN(CC(O)COCc2ccc3c(c2)OCO3)CC1 (centres undefined) | -2.38% (inactive) |
| CCCc1[nH]nc2c1C(c1ccc(OC(=O)c3ccco3)cc1)C(C#N)=C(N)O2 (centres undefined) | 15.8% (inactive) |
| CN(C(=O)CSc1nncc2ccccc12)C1CCCCC1 | 0.99% (inactive) |
| Cc1ccc(N(Cc2ccc(C(=O)Nc3ccccc3C(=O)NCc3ccco3)cc2)S(C)(=O)=O)cc1C | 61.3% (active) |
| CC(C)n1c(C(O)c2ccccc2)nc2ccccc21 (centres undefined) | 5.37% (inactive) |
| CN(C)c1ccc(C(CNC(=O)c2ccc(F)cc2)c2c[nH]c3ccccc23)cc1 (centres undefined) | 96.3% (active) |
| Cc1ccc(C(=O)NN(CCC#N)C2=NS(=O)(=O)c3ccccc32)cc1 | -9.19% (inactive) |
| CN(C)CCOCCOc1ccc(Cl)c2ccccc12 | 98.1% (active) |
| Cc1cccc(-n2cnc(C(=O)Nc3cccnc3)c2)n1 | 10.3% (inactive) |
| COc1cc(/C=C/C(=O)OCC(=O)NC(=O)NCc2ccccc2)ccc1OCC#N | -1.09% (inactive) |
| COCc1c(C(=O)N/N=C/C2CC=CCC2)nnn1-c1nonc1N (centres undefined) | -6.32% (inactive) |
| COc1ccc(-c2nc(CN3CCN(c4ncccn4)CC3)c(C)o2)cc1C | 30.8% (inactive) |
